A number with no mark means an inactive call. Calls of active or inactive are those of the source.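 Rule for the calls: active = valid curve fit with half-effect dose at most 10 µM and total binding change across doses of 30 points or more; inactive = the rest.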
test system: Rho wt; assay: small GTPase nucleotide-binding inhibition, multiplex panel – biochemical, round 1 SAR, Mg buffer, multiplex flow cytometry, selectivity assay for Cdc42 probe extension project, SAR follow-up (AID 588477); details: GST-GTPase beads, Bodipy-GTP binding; series mostly up to 100 µM; percent response (remaining binding): at the top concentration

Row | SMILES | outcome | percent response (remaining binding)
1 | O=C(C#Cc1ccccc1)c1cccc([N+](=O)[O-])c1 | inactive | 
2 | NS(=O)(=O)c1ccc(N2N=C(c3ccccc3)CC2c2ccccc2)cc1 (stereo not drawn) |  | 95.8%
3 | COc1ccc(C2CC(c3ccccc3)=NN2c2ccc(S(N)(=O)=O)cc2)cc1 (stereo not drawn) |  | 92.8%

— PubChem BioAssay AID588477 (NMMLSC, 2011)
